Test results: PubChem BioAssay (NCATS)
Records with an inconclusive call do not appear. Entries that show only a call come without a potency. Active and inactive are the calls of the source. Calls follow the shape of the dose curve; as a rule, active = well fitted curve in the direction sought with a large enough effect; inconclusive = small, poorly fitted or top-dose-only effect, or another doubt; inactive = no such curve, though single readings can be large; an effect the other way counts as inactive or inconclusive.

Experiment: qHTS of Nrf2 Activators: LOPAC Validation (AID 624149)
Settings: Nrf2/ARE reporter cell assay; series mostly up to 46.1 µM
Outline: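 Following overnight seeding in 5% FBS OPTI-MEM, AREc32_Fluc cells receive compounds for a 24 hr incubation at 37 deg C with 5% CO2. Steady-Glo is added, and after 30 min at RT luminescence is recorded.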

Row | Compound | outcome
1 | O=C1Cc2cc(CCN3CCN(c4nsc5ccccc45)CC3)c(Cl)cc2N1 | inactive
2 | Cc1cn([C@H]2C[C@H](N=[N+]=[N-])[C@@H](CO)O2)c(=O)[nH]c1=O | inactive
3 | COc1cc2nc(N(C)CCCNC(=O)C3CCCO3)nc(N)c2cc1OC (stereo not drawn) | inactive
4 | CN1CCN(CCCN2c3ccccc3Sc3ccc(Cl)cc32)CC1 | inactive
5 | C[C@H]1c2cccc(O)c2C(O)=C2C(=O)[C@]3(O)C(O)=C(C(N)=O)C(=O)[C@@H](N(C)C)[C@@H]3[C@@H](O)[C@@H]21 | inactive
6 | Cn1c(=O)c2[nH]cnc2n(C)c1=O | inactive
7 | CCc1cccc2c3c([nH]c12)C(CC)(CC(=O)O)OCC3 (stereo not drawn) | inactive
8 | Nc1ccn([C@H]2CC[C@@H](CO)O2)c(=O)n1 | inactive
9 | CC1COc2c(N3CCN(C)CC3)c(F)cc3c(=O)c(C(=O)O)cn1c23 (stereo not drawn) | inactive
10 | CC(COc1ccccc1)N(CCCl)Cc1ccccc1 (stereo not drawn) | inactive
11 | Nc1c2c(nc3ccccc13)CCCC2 | inactive
12 | COc1ccc2c(c1)c(CC(=O)O)c(C)n2C(=O)c1ccc(Cl)cc1 | inactive
13 | Cc1ccccc1N1C(=O)c2cc(S(N)(=O)=O)c(Cl)cc2NC1C (stereo not drawn) | inactive
14 | COc1cc2nc(N3CCN(C(=O)c4ccco4)CC3)nc(N)c2cc1OC | inactive
15 | COc1cc2c(c(OC)c1OC)-c1ccc(OC)c(=O)cc1[C@@H](NC(C)=O)CC2 | inactive
16 | NC(CO)C(=O)NNCc1ccc(O)c(O)c1O (stereo not drawn) | inactive
17 | Fc1ccc([C@@H]2CCNC[C@H]2COc2ccc3c(c2)OCO3)cc1 | inactive
18 | CCC1(C)CC(=O)NC1=O (stereo not drawn) | inactive
19 | CN1C2CCC1CC(OC(=O)C(CO)c1ccccc1)C2 (stereo not drawn) | inactive
20 | CN1CCC(=C2c3ccccc3C=Cc3ccccc32)CC1 | inactive
21 | NC12CC3CC(CC(C3)C1)C2 | inactive
22 | CN(C)CCCN1c2ccccc2CCc2ccc(Cl)cc21 | inactive
23 | CC(C)C(=O)Nc1ccc([N+](=O)[O-])c(C(F)(F)F)c1 | inactive
24 | CN1CCC(=C2c3ccccc3CC(=O)c3sccc32)CC1 | inactive
25 | Clc1ccc(C(c2ccccc2Cl)C(Cl)Cl)cc1 (stereo not drawn) | inactive
26 | COc1ccccc1N1CCN(CC(O)COc2cccc3ccccc23)CC1 (stereo not drawn) | inactive
27 | O=c1[nH]cc(F)c(=O)[nH]1 | inactive
28 | COc1ccc(C2CNC(=O)C2)cc1OC1CCCC1 (stereo not drawn) | inactive
29 | CN(C)CCC=C1c2ccccc2C=Cc2ccccc21 | inactive
30 | OCCN1CCN(CCCN2c3ccccc3Sc3ccc(C(F)(F)F)cc32)CC1 | inactive

Experiment: HTS Assay for Allosteric Antagonists of the Human D2 Dopamine Receptor: Hit Validation in HTRF (AID 624455);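 also: stable D1 dopamine receptor cell line scored for blocking the D1 response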
Settings: Cells stably expressing D1 dopamine receptor, inhibition mode; series mostly up to 46.1 µM
Outline: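 Validation of hits used D1 receptor stably expressed in cells with HTRF detection of response inhibition; origin screen measured calcium flux following EC80 dopamine in a force-coupled, inducible Hek293 Trex D2 cell line.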

Row | Compound | Potency
31 | O=C1Cc2cc(CCN3CCN(c4nsc5ccccc45)CC3)c(Cl)cc2N1 | inactive
32 | CN(C)C(=O)C(CCN1CCC(O)(c2ccc(Cl)cc2)CC1)(c1ccccc1)c1ccccc1 | inactive
33 | Cc1cn([C@H]2C[C@H](N=[N+]=[N-])[C@@H](CO)O2)c(=O)[nH]c1=O | inactive
34 | COc1cc2nc(N(C)CCCNC(=O)C3CCCO3)nc(N)c2cc1OC (stereo not drawn) | inactive
35 | CN1CCN(CCCN2c3ccccc3Sc3ccc(Cl)cc32)CC1 | inactive
36 | C[C@H]1c2cccc(O)c2C(O)=C2C(=O)[C@]3(O)C(O)=C(C(N)=O)C(=O)[C@@H](N(C)C)[C@@H]3[C@@H](O)[C@@H]21 | inactive
37 | Cn1c(=O)c2[nH]cnc2n(C)c1=O | inactive
38 | CCc1cccc2c3c([nH]c12)C(CC)(CC(=O)O)OCC3 (stereo not drawn) | inactive
39 | Nc1ccn([C@H]2CC[C@@H](CO)O2)c(=O)n1 | inactive
40 | CC1COc2c(N3CCN(C)CC3)c(F)cc3c(=O)c(C(=O)O)cn1c23 (stereo not drawn) | inactive
41 | CC(COc1ccccc1)N(CCCl)Cc1ccccc1 (stereo not drawn) | inactive
42 | Nc1c2c(nc3ccccc13)CCCC2 | inactive
43 | COc1ccc2c(c1)c(CC(=O)O)c(C)n2C(=O)c1ccc(Cl)cc1 | inactive
44 | Cc1ccccc1N1C(=O)c2cc(S(N)(=O)=O)c(Cl)cc2NC1C (stereo not drawn) | inactive
45 | COc1cc2nc(N3CCN(C(=O)c4ccco4)CC3)nc(N)c2cc1OC | inactive
46 | COc1cc2c(c(OC)c1OC)-c1ccc(OC)c(=O)cc1[C@@H](NC(C)=O)CC2 | inactive
47 | NC(CO)C(=O)NNCc1ccc(O)c(O)c1O (stereo not drawn) | inactive

Row | Compound | Potency
48 | CC(C(=O)O)c1cccc(C(=O)c2ccccc2)c1 (stereo not drawn) | inactive
49 | Fc1ccc([C@@H]2CCNC[C@H]2COc2ccc3c(c2)OCO3)cc1 | inactive
50 | CCC1(C)CC(=O)NC1=O (stereo not drawn) | inactive
51 | CN1C2CCC1CC(OC(=O)C(CO)c1ccccc1)C2 (stereo not drawn) | inactive
52 | CN1CCC(=C2c3ccccc3C=Cc3ccccc32)CC1 | inactive
53 | NC12CC3CC(CC(C3)C1)C2 | inactive
54 | CN(C)CCCN1c2ccccc2CCc2ccc(Cl)cc21 | inactive
55 | CC(C)C(=O)Nc1ccc([N+](=O)[O-])c(C(F)(F)F)c1 | inactive
56 | CN1CCC(=C2c3ccccc3CC(=O)c3sccc32)CC1 | inactive
57 | Clc1ccc(C(c2ccccc2Cl)C(Cl)Cl)cc1 (stereo not drawn) | inactive
58 | COc1ccccc1N1CCN(CC(O)COc2cccc3ccccc23)CC1 (stereo not drawn) | inactive
59 | O=c1[nH]cc(F)c(=O)[nH]1 | inactive
60 | O=C(C1CCCCC1)N1CC(=O)N2CCc3ccccc3C2C1 (stereo not drawn) | inactive
61 | COc1ccc(C2CNC(=O)C2)cc1OC1CCCC1 (stereo not drawn) | inactive
62 | CN(C)CCC=C1c2ccccc2C=Cc2ccccc21 | inactive
63 | OCCN1CCN(CCCN2c3ccccc3Sc3ccc(C(F)(F)F)cc32)CC1 | inactive
